# Where two headings read alike, the source gives them in different places.
# How the values were obtained:
# Conditions in all cases: read-out: apparent Kd, n = 1
# MAPK10 = tested on: MAPK10
# PBK = tested on: PBK
# PDGFRB = tested on: PDGFRB
# [1] = compound concentrations:100 nM and 1000 nM (sheet 'Lestaurtinib' of Supplementary Table 1),run:Lestaurtinib_02606_R3,Plate:MR019
# [2] = compound concentrations:100 nM and 1000 nM (sheet 'Lestaurtinib' of Supplementary Table 1),run:Lestaurtinib_02748_R3,Plate:MR024
# [3] = compound concentrations:100 nM and 1000 nM (sheet 'Lestaurtinib' of Supplementary Table 1),run:Lestaurtinib_02766_R1,Plate:MR027
# [4] = compound concentrations:100 nM and 1000 nM (sheet 'Lestaurtinib' of Supplementary Table 1),run:Lestaurtinib_02896_R3,Plate:MR030
# [5] = compound concentrations:100 nM and 1000 nM (sheet 'Lestaurtinib' of Supplementary Table 1),run:Lestaurtinib_03172_R1,Plate:MR031
substance,measurement,setting,value
Lestaurtinib,potency estimated from few doses,"MAPK10; compound concentrations:100 nM and 1000 nM (sheet 'Lestaurtinib' of Supplementary Table 1),run:Lestaurtinib_02572_R1,Plate:MR015",896 nM
same,potency estimated from few doses,"MAPK10; compound concentrations:100 nM and 1000 nM (sheet 'Lestaurtinib' of Supplementary Table 1),run:Lestaurtinib_02577_R2,Plate:MR016",636 nM
same,potency estimated from few doses,"MAPK10; compound concentrations:100 nM and 1000 nM (sheet 'Lestaurtinib' of Supplementary Table 1),run:Lestaurtinib_02577_R3,Plate:MR016",743 nM
same,potency estimated from few doses,"MAPK10; compound concentrations:100 nM and 1000 nM (sheet 'Lestaurtinib' of Supplementary Table 1),run:Lestaurtinib_02584_R1,Plate:MR017",744 nM
same,potency estimated from few doses,"MAPK10; compound concentrations:100 nM and 1000 nM (sheet 'Lestaurtinib' of Supplementary Table 1),run:Lestaurtinib_02584_R3,Plate:MR017",692 nM
same,potency estimated from few doses,"MAPK10; compound concentrations:100 nM and 1000 nM (sheet 'Lestaurtinib' of Supplementary Table 1),run:Lestaurtinib_02601_R1,Plate:MR018",819 nM
same,potency estimated from few doses,MAPK10; [1],845 nM
same,potency estimated from few doses,"MAPK10; compound concentrations:100 nM and 1000 nM (sheet 'Lestaurtinib' of Supplementary Table 1),run:Lestaurtinib_02624_R1,Plate:MR020",802 nM
same,potency estimated from few doses,"MAPK10; compound concentrations:100 nM and 1000 nM (sheet 'Lestaurtinib' of Supplementary Table 1),run:Lestaurtinib_02624_R2,Plate:MR020",1320 nM
same,potency estimated from few doses,"MAPK10; compound concentrations:100 nM and 1000 nM (sheet 'Lestaurtinib' of Supplementary Table 1),run:Lestaurtinib_02624_R3,Plate:MR020",818 nM
same,potency estimated from few doses,"MAPK10; compound concentrations:100 nM and 1000 nM (sheet 'Lestaurtinib' of Supplementary Table 1),run:Lestaurtinib_02724_R1,Plate:MR021",870 nM
same,potency estimated from few doses,"MAPK10; compound concentrations:100 nM and 1000 nM (sheet 'Lestaurtinib' of Supplementary Table 1),run:Lestaurtinib_02724_R2,Plate:MR021",518 nM
same,potency estimated from few doses,"MAPK10; compound concentrations:100 nM and 1000 nM (sheet 'Lestaurtinib' of Supplementary Table 1),run:Lestaurtinib_02724_R3,Plate:MR021",573 nM
same,potency estimated from few doses,"MAPK10; compound concentrations:100 nM and 1000 nM (sheet 'Lestaurtinib' of Supplementary Table 1),run:Lestaurtinib_02741_R2,Plate:MR023",929 nM
same,potency estimated from few doses,"MAPK10; compound concentrations:100 nM and 1000 nM (sheet 'Lestaurtinib' of Supplementary Table 1),run:Lestaurtinib_02748_R1,Plate:MR024",747 nM
same,potency estimated from few doses,"MAPK10; compound concentrations:100 nM and 1000 nM (sheet 'Lestaurtinib' of Supplementary Table 1),run:Lestaurtinib_02748_R2,Plate:MR024",824 nM
same,potency estimated from few doses,MAPK10; [2],1610 nM
same,potency estimated from few doses,"MAPK10; compound concentrations:100 nM and 1000 nM (sheet 'Lestaurtinib' of Supplementary Table 1),run:Lestaurtinib_02765_R1,Plate:MR026",795 nM
same,potency estimated from few doses,"MAPK10; compound concentrations:100 nM and 1000 nM (sheet 'Lestaurtinib' of Supplementary Table 1),run:Lestaurtinib_02765_R3,Plate:MR026",501 nM
same,potency estimated from few doses,MAPK10; [3],1530 nM
same,potency estimated from few doses,"MAPK10; compound concentrations:100 nM and 1000 nM (sheet 'Lestaurtinib' of Supplementary Table 1),run:Lestaurtinib_02795_R3,Plate:MR022",886 nM
same,potency estimated from few doses,"MAPK10; compound concentrations:100 nM and 1000 nM (sheet 'Lestaurtinib' of Supplementary Table 1),run:Lestaurtinib_02802_R2,Plate:MR029",1410 nM
same,potency estimated from few doses,"MAPK10; compound concentrations:100 nM and 1000 nM (sheet 'Lestaurtinib' of Supplementary Table 1),run:Lestaurtinib_02896_R1,Plate:MR030",532 nM
same,potency estimated from few doses,MAPK10; [4],592 nM
same,potency estimated from few doses,MAPK10; [5],784 nM
same,potency estimated from few doses,"MAPK10; compound concentrations:100 nM and 1000 nM (sheet 'Lestaurtinib' of Supplementary Table 1),run:Lestaurtinib_03172_R2,Plate:MR031",591 nM
same,potency estimated from few doses,"MAPK10; compound concentrations:100 nM and 1000 nM (sheet 'Lestaurtinib' of Supplementary Table 1),run:Lestaurtinib_03252_R1,Plate:MR032",932 nM
same,potency estimated from few doses,"MAPK10; compound concentrations:100 nM and 1000 nM (sheet 'Lestaurtinib' of Supplementary Table 1),run:Lestaurtinib_03252_R2,Plate:MR032",717 nM
same,potency estimated from few doses,"MAPK10; compound concentrations:100 nM and 1000 nM (sheet 'Lestaurtinib' of Supplementary Table 1),run:Lestaurtinib_03260_R2,Plate:MR033",671 nM
same,potency estimated from few doses,"PBK; compound concentrations:100 nM and 1000 nM (sheet 'Lestaurtinib' of Supplementary Table 1),run:Lestaurtinib_02364_R3,Plate:MR002",2310 nM
same,potency estimated from few doses,"PBK; compound concentrations:100 nM and 1000 nM (sheet 'Lestaurtinib' of Supplementary Table 1),run:Lestaurtinib_02381_R2,Plate:MR004",1820 nM
same,potency estimated from few doses,"PBK; compound concentrations:100 nM and 1000 nM (sheet 'Lestaurtinib' of Supplementary Table 1),run:Lestaurtinib_02606_R1,Plate:MR019",1970 nM
same,potency estimated from few doses,PBK; [1],2120 nM
same,potency estimated from few doses,"PBK; compound concentrations:100 nM and 1000 nM (sheet 'Lestaurtinib' of Supplementary Table 1),run:Lestaurtinib_02741_R1,Plate:MR023",1530 nM
same,potency estimated from few doses,PBK; [2],1440 nM
same,potency estimated from few doses,PBK; [3],1690 nM
same,potency estimated from few doses,"PBK; compound concentrations:100 nM and 1000 nM (sheet 'Lestaurtinib' of Supplementary Table 1),run:Lestaurtinib_02766_R3,Plate:MR027",1760 nM
same,potency estimated from few doses,"PBK; compound concentrations:100 nM and 1000 nM (sheet 'Lestaurtinib' of Supplementary Table 1),run:Lestaurtinib_02896_R2,Plate:MR030",1580 nM
same,potency estimated from few doses,PBK; [4],1970 nM
same,potency estimated from few doses,PBK; [5],1810 nM
same,potency estimated from few doses,"PBK; compound concentrations:100 nM and 1000 nM (sheet 'Lestaurtinib' of Supplementary Table 1),run:Lestaurtinib_03172_R3,Plate:MR031",1840 nM
same,potency estimated from few doses,"PDGFRB; compound concentrations:100 nM and 1000 nM (sheet 'Lestaurtinib' of Supplementary Table 1),run:Lestaurtinib_02364_R1,Plate:MR002",2200 nM
same,potency estimated from few doses,"PDGFRB; compound concentrations:100 nM and 1000 nM (sheet 'Lestaurtinib' of Supplementary Table 1),run:Lestaurtinib_02381_R1,Plate:MR004",1570 nM

# Source: article PMC11062922 (Nature Chemical Biology, 2023)
